Source: PubChem BioAssay AID1159580 (chemical genetic matrix, 2015)
The whole screen tested about 5,500 compounds, of which about 2,000 (36%) were called active. Inconclusive results (about 18%) are left out. The list shows a part of the results. A number with no mark means an inactive call. Rule as the data show it: active = normalized growth mostly below about 0.91 (no sharp cut-off); inconclusive = no clear call, values can overlap the other calls; inactive = mostly above about 0.92.

Assay: chemical genetic growth profiling, strain panel (AID 1159580);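 also: tested at 20 µM; growth read once vehicle control cultures reached saturation at 30 °C; 1 = growth at the plate median or of vehicle wells; lower values mean less growth of the strain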
Conditions: S. cerevisiae deletion strains, growth OD

With `COc1cc(/C=C/C(=O)/C=C(O)/C=C/c2ccc(O)c(OC)c2)ccc1O` the normalized growth (locus YAL021C, strain ccr4, active compounds read low) was 0.0789 (active), the normalized growth (locus YAL026C, strain drs2, active compounds read low) was 0.118 (active) and the normalized growth (locus YAL030W, strain snc1, active compounds read low) was 0.157 (active). For the same compound, the normalized growth (locus YBL061C, strain skt5, active compounds read low) was 0.175 (active), the normalized growth (locus YBR009C, strain hhf1, active compounds read low) was 0.149 (active) and the normalized growth (locus YBR023C, strain chs3, active compounds read low) was 0.172 (active). For the same compound, the normalized growth (locus YBR171W, strain sec66, active compounds read low) was 0.132 (active), the normalized growth (locus YBR231C, strain swc5, active compounds read low) was 0.091 (active) and the normalized growth (locus YBR279W, strain paf1, active compounds read low) was 0.307 (active). The normalized growth (locus YCL011C, strain gbp2, active compounds read low) was 0.184 (active), the normalized growth (locus YCL016C, strain dcc1, active compounds read low) was 0.4 (active) and the normalized growth (locus YCL061C, strain MRC1, active compounds read low) was 0.216 (active). For the same compound, the normalized growth (locus YCL069W, strain vba3, active compounds read low) was 0.224 (active), the normalized growth (locus YCR088W, strain abp1, active compounds read low) was 0.265 (active) and the normalized growth (locus YDL005C, strain med2, active compounds read low) was 0.089 (active). The normalized growth (locus YDL040C, strain nat1, active compounds read low) was 0.0875 (active), the normalized growth (locus YDR001C, strain nth1, active compounds read low) was 0.249 (active) and the normalized growth (locus YDR069C, strain doa4, active compounds read low) was 0.0822 (active). The normalized growth (locus YDR137W, strain rgp1, active compounds read low) was 0.149 (active), the normalized growth (locus YDR159W, strain sac3, active compounds read low) was 0.112 (active) and the normalized growth (locus YDR195W, strain ref2) was 0.156 (active). For the same compound, the normalized growth (locus YDR297W, strain sur2, active compounds read low) was 0.187 (active), the normalized growth (locus YDR334W, strain swr1, active compounds read low) was 0.109 (active) and the normalized growth (locus YDR335W, strain msn5, active compounds read low) was 0.0992 (active). The normalized growth (locus YDR392W, strain spt3, active compounds read low) was 0.14 (active), the normalized growth (locus YEL003W, strain gim4, active compounds read low) was 0.0989 (active) and the normalized growth (locus YEL037C, strain rad23, active compounds read low) was 0.155 (active). For the same compound, the normalized growth (locus YEL061C, strain CIN8 (second series), active compounds read low) was 0.243 (active), the normalized growth (locus YER015W, strain faa2, active compounds read low) was 0.119 (active) and the normalized growth (locus YER016W, strain bim1, active compounds read low) was 0.396 (active). The normalized growth (locus YER111C, strain swi4, active compounds read low) was 0.094 (active), the normalized growth (locus YER155C, strain BEM2 (second series), active compounds read low) was 0.242 (active) and the normalized growth (locus YFR010W, strain ubp6, active compounds read low) was 0.187 (active). The normalized growth (locus YGL167C, strain pmr1, active compounds read low) was 0.177 (active), the normalized growth (locus YGL173C, strain kem1, active compounds read low) was 0.107 (active) and the normalized growth (locus YGL227W, strain vid30, active compounds read low) was 0.507 (active). The normalized growth (locus YGL240W, strain doc1, active compounds read low) was 0.399 (active), the normalized growth (locus YGL253W, strain hxk2, active compounds read low) was 0.224 (active) and the normalized growth (locus YHR013C, strain ard1, active compounds read low) was 0.178 (active). The normalized growth (locus YHR027C, strain rpn1, active compounds read low) was 0.0816 (active), the normalized growth (locus YHR030C, strain SLT2, active compounds read low) was 0.653 (active) and the normalized growth (locus YHR079C, strain IRE1, active compounds read low) was 0.574 (active). The normalized growth (locus YHR142W, strain chs7, active compounds read low) was 0.0884 (active), the normalized growth (locus YJL092W, strain hpr5, active compounds read low) was 0.222 (active) and the normalized growth (locus YJL095W, strain BCK1 (second series), active compounds read low) was 0.0924 (active). The normalized growth (locus YJL095W, strain BCK1, active compounds read low) was 0.546 (active), the normalized growth (locus YJL115W, strain asf1, active compounds read low) was 0.313 (active) and the normalized growth (locus YJL129C, strain trk1, active compounds read low) was 0.108 (active). For the same compound, the normalized growth (locus YJL154C, strain vps35, active compounds read low) was 0.251 (active), the normalized growth (locus YJL164C, strain tpk1, active compounds read low) was 0.143 (active) and the normalized growth (locus YJL166W, strain qcr8, active compounds read low) was 0.0762 (active). For the same compound, the normalized growth (locus YJR066W, strain TOR1, active compounds read low) was 0.828, the normalized growth (locus YKL160W, strain elf1, active compounds read low) was 0.433 (active) and the normalized growth (locus YKR026C, strain gcn3, active compounds read low) was 0.229 (active). The normalized growth (locus YKR091W, strain srl3, active compounds read low) was 0.304 (active), the normalized growth (locus YLL001W, strain dnm1, active compounds read low) was 0.212 (active) and the normalized growth (locus YLL026W, active compounds read low) was 0.131 (active). For the same compound, the normalized growth (locus YLL041C, strain sdh2, active compounds read low) was 0.0974 (active), the normalized growth (locus YLR027C, strain aat2, active compounds read low) was 0.161 (active) and the normalized growth (locus YLR113W, strain HOG1, active compounds read low) was 0.227 (active). For the same compound, the normalized growth (locus YLR221C, strain rsa3, active compounds read low) was 0.204 (active), the normalized growth (locus YLR258W, strain gsy2, active compounds read low) was 0.17 (active) and the normalized growth (locus YLR262C, strain YPT6 (second series), active compounds read low) was 0.142 (active). The normalized growth (locus YLR320W, strain mms22, active compounds read low) was 0.163 (active), the normalized growth (locus YLR342W, strain FKS1, active compounds read low) was 0.173 (active) and the normalized growth (locus YLR357W, strain rsc2, active compounds read low) was 0.34 (active). The normalized growth (locus YLR370C, strain arc18, active compounds read low) was 0.171 (active), the normalized growth (locus YLR384C, strain iki3, active compounds read low) was 0.155 (active) and the normalized growth (locus YML120C, strain ndi1, active compounds read low) was 0.115 (active). The normalized growth (locus YMR058W, strain fet3, active compounds read low) was 0.0838 (active), the normalized growth (locus YMR125W, strain sto1, active compounds read low) was 0.16 (active) and the normalized growth (locus YMR129W, active compounds read low) was 0.276 (active). The normalized growth (locus YMR205C, strain PFK2, active compounds read low) was 0.134 (active), the normalized growth (locus YMR231W, strain pep5, active compounds read low) was 0.134 (active) and the normalized growth (locus YNL071W, strain lat1, active compounds read low) was 0.269 (active). For the same compound, the normalized growth (locus YNL183C, strain NPR1, active compounds read low) was 0.761 (active), the normalized growth (locus YNL209W, strain ssb2, active compounds read low) was 0.0983 (active) and the normalized growth (locus YNL248C, strain rpa49, active compounds read low) was 0.443 (active). The normalized growth (locus YNL322C, strain KRE1 (second series), active compounds read low) was 0.16 (active), the normalized growth (locus YNR049C, strain mso1, active compounds read low) was 0.175 (active) and the normalized growth (locus YOR001W, strain rrp6, active compounds read low) was 0.139 (active). The normalized growth (locus YOR070C, strain gyp1, active compounds read low) was 0.416 (active), the normalized growth (locus YOR080W, strain dia2, active compounds read low) was 0.0852 (active) and the normalized growth (locus YOR083W, strain WHI5, active compounds read low) was 0.203 (active). The normalized growth (locus YOR106W, strain vam3, active compounds read low) was 0.0922 (active), the normalized growth (locus YOR231W, strain MKK1, active compounds read low) was 0.575 (active) and the normalized growth (locus YOR265W, strain rbl2, active compounds read low) was 0.159 (active). For the same compound, the normalized growth (locus YOR270C, strain vph1, active compounds read low) was 0.115 (active), the normalized growth (locus YOR290C, strain snf2, active compounds read low) was 0.101 (active) and the normalized growth (locus YPL051W, strain arl3, active compounds read low) was 0.118 (active). For the same compound, the normalized growth (locus YPL078C, strain atp4, active compounds read low) was 0.182 (active), the normalized growth (locus YPL106C, strain sse1, active compounds read low) was 0.251 (active) and the normalized growth (locus YPL240C, strain hsp82, active compounds read low) was 0.294 (active). The normalized growth (locus YPL256C, strain CLN2, active compounds read low) was 0.494 (active).
